# Laboratory results: the supplement of paper PMC7156485
# “And” between values parts separate entries of the source, which are not always exact repeats. Equal entries are not always repeated. ± gives the standard deviation of the averaged measurements.
# How the values were obtained:
# Settings in all cases: concentration: 10 µM; 24 h
# HCC1569 [1] = assay: cell number relative to DMSO (% of DMSO); higher = more cells (less growth inhibition / toxicity)
# In short: (§1)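 Six fields per well were imaged at ×10 after the cells were fixed in 3.7% formaldehyde and stained with a rabbit anti-H1.0 antibody, an AlexaFluor 647 secondary and DAPI. The HCC1569 and TDF cells had been plated at 800 per well in 384-well plates (RPMI, 10% FBS) and treated in triplicate with compounds at 10 µM for 24 h at 37 °C. The values are the median of replicates of H1.0 nuclear intensity or cell number, as percent of the plate control. Smoothing for positional effects was applied to HCC1569 data.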
# TDF [2] = assay: as above
# In short: as §1
# TDF [3] = assay: H1.0 immunofluorescence intensity relative to DMSO (% of DMSO); higher = stronger H1.0 induction, active = 120 or more
# In short: as §1
# HCC1569 [4] = assay: H1.0 immunofluorescence intensity relative to DMSO (% of DMSO); higher = stronger H1.0 induction, active = 140 or more
# In short: as §1
# 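Throughout, for H1.0 immunofluorescence intensity relative to DMSO: TDF is a line of transformed human dermal fibroblasts of mesenchymal origin.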
# 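Throughout, for cell number relative to DMSO: TDF denotes transformed human dermal fibroblasts of mesenchymal origin.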
SMILES,cell number (HCC1569 [1]),cell number (TDF [2]),H1.0 immunofluorescence intensity (TDF [3]),H1.0 immunofluorescence intensity (HCC1569 [4])
CCCCCC(O)C=CC1C(O)CC(=O)C1CC=CCCCC(=O)O (centres undefined) [Prostaglandin E2],100 ± 2.4,102 ± 6.3,95.7 (inactive),100 (inactive)
Nc1[nH]nc2nc3ccccc3nc12,95,104,101 (inactive),115 (inactive)
CN(C)CCN1C(=O)c2ccccc2N(C)c2ccccc21 [Dibenzepine],102,112,97.7 (inactive),111 (inactive)
O=C1c2ccccc2-c2n[nH]c3cccc1c23,93.2,107,92 (inactive),138 (inactive)
Cl.N=C(N)c1ccccc1 [Benzamidine hydrochloride],100,103,94 (inactive),85.3 (inactive)
CCc1[nH]c(-c2ccc(OC)cc2)nc1-c1ccncc1,98.5,99.6,97 (inactive),120 (inactive)
CCCCNC(=O)NS(=O)(=O)c1ccc(C)cc1 [Tolbutamide],102 ± 3.9,108 ± 11,93 (inactive),101 (inactive)
O=C1[N-]C(=O)C(c2ccccc2)(c2ccccc2)N1.[Na+] [Phenytoin sodium],99.9,111,99.8 (inactive),103 (inactive)
COc1ccc(Cl)cc1C(=O)NCCc1ccc(S(=O)(=O)NC(=O)NC2CCCCC2)cc1 [Glibenclamide],101,105,93.9 (inactive),90.3 (inactive)
"O=C1C(=O)C(c2ccc(O)c(O)c2)Oc2cc(O)cc(O)c21 (centres undefined) [2-(3,4-dihydroxyphenyl)-3,5,7-trihydroxy-4H-chromen-4-one]",81.2,74.4,103 (inactive),158 (active)
Nn1nnc2ccccc21 [1-Aminobenzotriazole],106,107,92.8 (inactive),85.9 (inactive)
C=CC[N+]1(C2CC3C4CCC5CC(O)C(N6CCOCC6)CC5(C)C4CCC3(C)C2OC(C)=O)CCCC1.[Br-] (centres undefined) [Rocuronium bromide],107,104,99.6 (inactive),99.4 (inactive)
COc1cc2ncc(-c3ccccc3)nc2cc1OC [Tyrphostin AG 1296],98.1,106,97.3 (inactive),111 (inactive)
CCCCCCCCC1OC1CCCCCCCC(=O)O (centres undefined) [Epoxy-oleic acid],97.7,99.9,96.8 (inactive),99.1 (inactive)
"OC1C(O)C(O)C(O)C(O)C1O (centres undefined) [1,2,3,4,5,6-cyclohexanehexol]",102 ± 3,104 ± 7.5,96.9 (inactive),92.9 (inactive)
O=C(NCCCNc1nc(Nc2cccc(NC(=O)N3CCCC3)c2)ncc1I)c1cccs1,62,42.3,114 (inactive),134 (inactive)
CCCCCCCCC=CCCCCCCCCCCCCCC(=O)O [15(Z)-Tetracosenoic acid],103,98.8,94.8 (inactive),99.1 (inactive)
CC(C)C1NC(=O)C(CCCCN)NC(=O)C(Cc2c[nH]c3ccccc23)NC(=O)C(Cc2ccc(O)cc2)NC(=O)C(C)N(C)C(=O)C(Cc2ccccc2)NC1=O (centres undefined) [Seglitide],89.8,98.2,102 (inactive),152 (active)
COc1cc(CC2C(=O)OCC2Cc2ccc(OC)c(OC)c2)ccc1O (centres undefined),80.5,74.6,103 (inactive),156 (active)
OCC1OC(OC2OC=CC3C(O)C4OC4(CO)C23)C(O)C(O)C1O (centres undefined) [Catalpol],105,106,96.6 (inactive),89.4 (inactive)
O=C(O)CO.[NH2-].[NH2-].[Pt+2] [Nedaplatin],94.6,92.6,96.9 (inactive),104 (inactive)
CCCCCCCCCCCCCC=CC(O)C(CO)NCCCCCCCC (centres undefined) [C8 Ceramine],105,97,95.1 (inactive),121 (inactive)
NC(C(=O)O)C(O)C(=O)O (racemic) [DL-threo-beta-hydroxyaspartic acid],101,110,96.7 (inactive),95.9 (inactive)
"Cc1ccc(Cl)c(Nc2ccccc2C(=O)[O-])c1Cl.[Na+] [sodium 2-(2,6-dichloro-3-methylanilino)benzoate]",99.4,111,97.9 (inactive),102 (inactive)
Cc1cccc(-c2nn(C(=S)Nc3ccccc3)cc2-c2ccnc3ccccc23)n1,98.7,97.7,82.2 (inactive),134 (inactive)
CN(C)CCCC1(c2ccc(F)cc2)OCc2cc(C#N)ccc21 (centres undefined) [Escitalopram],100,86.1,98 (inactive),93.5 (inactive)

SMILES,cell number (HCC1569 [1]),cell number (TDF [2]),H1.0 immunofluorescence intensity (TDF [3]),H1.0 immunofluorescence intensity (HCC1569 [4])
C=C1CCC2OC2(C)CCC2C1CC2(C)C (centres undefined) [Caryophylline],104,99,105 (inactive),91.3 (inactive)
Cl.Cl.Fc1ccc(C(c2ccc(F)cc2)N2CCN(CC=Cc3ccccc3)CC2)cc1 [Flunarizine.2HCl],97.6,105,92.2 (inactive),112 (inactive)
O=C(Nc1ccc(-c2cn[nH]c2)cc1)C1COc2ccccc2O1 (centres undefined) [Rho Kinase Inhibitor V],107,109,87.7 (inactive),101 (inactive)
CC(C=CC1(O)C(C)=CC(=O)CC1(C)C)=CC(=O)O (racemic),103,103,99.5 (inactive),88.1 (inactive)
"CCCCCCC=CC=CCCCCCCCC(=O)O [9(Z), 11(Z)-octadecadienoic acid]",99.8,108,107 (inactive),103 (inactive)
O=C1CC(c2ccc(O)cc2)Oc2cc(O)cc(O)c21 (centres undefined) [Naringenin],99.9,110,90.6 (inactive),85.4 (inactive)
O=C(O)CCCC=CCC1C(=O)CC(O)C1C=CC(O)CCc1ccccc1 (centres undefined) [17-Phenyl-trinor-prostaglanding E2],105,102,106 (inactive),97.5 (inactive)
CCCCS(=N)(=O)CCC(N)C(=O)O (centres undefined) [Buthionine sulfoximine],95.9,116,89.1 (inactive),92.6 (inactive)
CC1(C)CC1C(=O)NC(=CCCCCSCC(N)C(=O)O)C(=O)O (centres undefined) [Cilastatin],100,94,101 (inactive),119 (inactive)
Cl.O=C(NCCCCN1CCN(c2cccc(Cl)c2Cl)CC1)c1ccc2c(c1)Cc1ccccc1-2,93.5,98.2,96.4 (inactive),116 (inactive)
CC(Cc1ccc(O)c(O)c1)C(C)Cc1ccc(O)c(O)c1 (centres undefined),72.5 and 72.1,108 and 87.9,100 (inactive) and 95.2 (inactive),116 (inactive) and 122 (inactive)
COc1cc2c(cc1OC)-c1[nH]nc(Nc3cccc(F)c3)c1C2 [PDGF Receptor Tyrosine Kinase Inhibitor IV],64.3,8.88,131 (active),160 (active)
N#Cc1cc2nc([O-])c([O-])nc2cc1[N+](=O)[O-].[Na+].[Na+] [CNQX disodium],99.5,101,94.1 (inactive),101 (inactive)
"O.Oc1cc(O)c2c(c1)OC(c1ccc(O)c(O)c1)C(O)C2 (single isomer, unassigned; (+)) [(+)-Catechin Hydrate]",98.9,110,90.6 (inactive),91.7 (inactive)
CC(CN1c2ccccc2Sc2ccccc21)N(C)C.Cl (centres undefined) [Promethazine.HCl],104,101,96.1 (inactive),121 (inactive)
NCC1OC(OC2C(CO)OC(OC3C(O)C(N)CC(N)C3OC3OC(CN)C(O)C(O)C3N)C2O)C(N)C(O)C1O (centres undefined) [Neomycin],99.58 ± 0.33,93.4 ± 5.1,100 (inactive),91.8 (inactive)
CC(=O)NNC(=O)N1Cc2ccccc2Oc2ccc(Cl)cc21,101,114,91 (inactive),103 (inactive)
Cc1cccc2c3c(ccc12)C1=C(C(=O)C3=O)C(C)CO1 (centres undefined) [Dihydrotanshinone],53.6,33.6,111 (inactive),106 (inactive)
CCN(CC)CCCC(C)Nc1ccnc2cc(Cl)ccc12 (centres undefined) [Chloroquine],101,99.6,98.2 (inactive),93.6 (inactive)
CCCCCCCCC=CCCCCCCCC(=O)O [Oleic Acid],105,103,91.8 (inactive),87.8 (inactive)
COc1cccc(OC)c1OCCNCC1CSc2ccccc2O1.Cl (centres undefined) [Benoxathian hydrochloride],91.4,108,91.8 (inactive),92 (inactive)
CC(C)Cc1ccc(C(C)C(=O)O)cc1 (racemic),103,112,95.4 (inactive),97.7 (inactive)
CCOc1ccc2c(c1)C(C)=CC(C)(C)N2 [Ethoxyquin],100,104,96.1 (inactive),98.9 (inactive)
O=C(O)c1ccc(-c2c[nH]c3ncc(-c4ccccc4)cc23)cc1C1CCCC1,71.1 and 70.9,69.4 and 71.3,95.6 (inactive) and 106 (inactive),152 (active) and 146 (active)
CCCOc1ccccc1-c1nc2[nH][nH]nc-2c(=O)n1 [Zaprinast],100.3 ± 0.47,113 ± 8.6,99.1 (inactive),104 (inactive)
